Test results published in PMC5540273 (PLoS ONE, 2017).

What was measured:
[1] = system: AAK1; details: concentration: 1 μM, replicates: in singlicate; n = 1
[2] = system: ABL1-nonphosphorylated; details: concentration: 1 μM, replicates: in singlicate; n = 1
[3] = system: ABL1-phosphorylated; details: concentration: 1 μM, replicates: in singlicate; n = 1
[4] = system: ABL2; details: concentration: 1 μM, replicates: in singlicate; n = 1
[5] = system: ACVR1B; details: concentration: 1 μM, replicates: in singlicate; n = 1
[6] = system: ACVR1; details: concentration: 1 μM, replicates: in singlicate; n = 1
[7] = system: ACVR2A; details: concentration: 1 μM, replicates: in singlicate; n = 1
[8] = system: ACVR2B; details: concentration: 1 μM, replicates: in singlicate; n = 1
[9] = system: ACVRL1; details: concentration: 1 μM, replicates: in singlicate; n = 1
[10] = system: T1, ADCK3; details: concentration: 1 μM, replicates: in singlicate; n = 1
T1 construct: gene CABC1

[11] = system: ADCK4; details: concentration: 1 μM, replicates: in singlicate; n = 1
[12] = system: AKT1; details: concentration: 1 μM, replicates: in singlicate; n = 1
[13] = system: AKT2; details: concentration: 1 μM, replicates: in singlicate; n = 1
[14] = system: AKT3; details: concentration: 1 μM, replicates: in singlicate; n = 1
[15] = system: ALK; details: concentration: 1 μM, replicates: in singlicate; n = 1
[16] = system: T2, AMPK-alpha1; details: concentration: 1 μM, replicates: in singlicate; n = 1
T2 construct: gene PRKAA1

[17] = system: T3, p38-alpha
T3 construct: gene MAPK14

[18] = system: T4, p38-beta
T4 construct: gene MAPK11
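Wherever %Inh is given: KINOMEscan kinase panel screen.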
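Wherever Kd is given: kd values determined as follow-up on hits from a single-replicate KINOMEscan panel screen.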

Compound: NCC(NC(=O)c1cc(-c2cn[nH]c2)c(-c2ccnc3[nH]ccc23)s1)c1ccccc1.O=C(O)C(F)(F)F.O=C(O)C(F)(F)F (stereo not shown) [GSK1325775]
- %Inh [1]: 86%
- %Inh [2]: 1%
- %Inh [3]: 0%
- %Inh [4]: 0%
- %Inh [5]: 0%
- %Inh [6]: 52%
- %Inh [7]: 15%
- %Inh [8]: 0%
- %Inh [9]: 0%
- %Inh [10]: 52%
- %Inh [11]: 58%
- %Inh [12]: 66%
- %Inh [13]: 23%
- %Inh [14]: 83%
- %Inh [15]: 38%
- %Inh [16]: 17%

Compound: CN1c2ccc(NCc3ccc(F)cc3)cc2-c2c(cnn2C)S1(=O)=O
- %Inh [1]: 0%
- %Inh [2]: 21%
- %Inh [3]: 9%
- %Inh [4]: 0%
- %Inh [5]: 0%
- %Inh [6]: 0%
- %Inh [7]: 0%
- %Inh [8]: 0%
- %Inh [9]: 7%
- %Inh [10]: 10%
- %Inh [11]: 0%
- %Inh [12]: 4%
- %Inh [13]: 7%
- %Inh [14]: 0%
- %Inh [15]: 13%
- %Inh [16]: 0%

Compound: c1ccc(-c2cc(-c3c[nH]nc3-c3ccccn3)ccn2)cc1 [GW576604]
- %Inh [1]: 23%
- %Inh [2]: 0%
- %Inh [3]: 0%
- %Inh [4]: 0%
- %Inh [5]: 37%
- %Inh [6]: 0%
- %Inh [7]: 0%
- %Inh [8]: 42%
- %Inh [9]: 0%
- %Inh [10]: 1%
- %Inh [11]: 12%
- %Inh [12]: 0%
- %Inh [13]: 0%
- %Inh [14]: 0%
- %Inh [15]: 14%
- %Inh [16]: 0%

Compound: Cc1c2ccc(N(C)c3ccnc(Nc4cccc(S(N)(=O)=O)c4)n3)cc2nn1Cc1ccccc1.Cl.Cl [GW787226]
- %Inh [1]: 2%
- %Inh [2]: 98.4%
- %Inh [3]: 61%
- %Inh [4]: 71%
- %Inh [5]: 6%
- %Inh [6]: 0%
- %Inh [7]: 0%
- %Inh [8]: 0%
- %Inh [9]: 12%
- %Inh [10]: 0%
- %Inh [11]: 0%
- %Inh [12]: 0%
- %Inh [13]: 0%
- %Inh [14]: 0%
- %Inh [15]: 0%
- %Inh [16]: 17%

Compound: COCCNC(=O)c1ccc(-c2cc(C(=O)NC3CC3)cc(F)c2C)cc1 [GW868318]
- Kd [17]: 7.3 nM
- Kd [18]: 88 nM
- %Inh [1]: 0%
- %Inh [2]: 43%
- %Inh [3]: 28%
- %Inh [4]: 12%
- %Inh [5]: 17%
- %Inh [6]: 7%
- %Inh [7]: 12%
- %Inh [8]: 0%
- %Inh [9]: 9%
- %Inh [10]: 14%
- %Inh [11]: 0%
- %Inh [12]: 0%
- %Inh [13]: 15%
- %Inh [14]: 26%
- %Inh [15]: 51%
- %Inh [16]: 20%

Compound: Cc1ccc(C(=O)NCC(N)=O)cc1-n1c(C)cc(OCc2ccc(F)cc2F)c(Br)c1=O
- Kd [17]: 0.23 nM
- Kd [18]: 10 nM
- %Inh [1]: 0%
- %Inh [2]: 57%
- %Inh [3]: 33%
- %Inh [4]: 27%
- %Inh [5]: 11%
- %Inh [6]: 11%
- %Inh [7]: 0%
- %Inh [8]: 4%
- %Inh [9]: 28%
- %Inh [10]: 27%
- %Inh [11]: 2%
- %Inh [12]: 29%
- %Inh [13]: 19%
- %Inh [14]: 0%
- %Inh [15]: 0%
- %Inh [16]: 30%
